From PubChem BioAssay
BLM inh = inhibitors of human Bloom syndrome helicase BLM. P54132. recombinant BLM DNA unwinding, fluorescence dequenching. Potency, µM (highest dose often 56.1 µM), for inactives: top-dose activity change, negative = inhibition, actives largely listed as inhibitors. 350,000 compounds, 0.2% hits. AID 2528;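 note: plate controls were vehicle for no effect and no enzyme for full effect; nearly all actives have a fitted effect of over 35% in size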
TDP1 inh = blocks human tyrosyl-DNA phosphodiesterase 1; Q9NUW8; 350,000 compounds, 0.28% hits; AID 485290; Potency, µM (top dose mostly 130 µM), inactives show at the top dose activity change, negative = inhibition, actives largely listed as inhibitors; recombinant TDP1, AlphaScreen DNA substrate cleavage; note: nearly all actives have a fitted effect of over 40% in size
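Here, a 5' biotin and 3' phosphotyrosine-FITC DNA oligonucleotide reports Tdp1 activity: intact substrate bridges AlphaScreen beads, while cleavage leaves a 3' phosphate and drops signal. All incubations at room temperature.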
RECQ1 helicase = inhibitors of human RECQ1 DNA helicase. 240,000 compounds, 0.54% hits. RECQ1 DNA unwinding, red fluorescence kinetic read. Potency, µM (doses to about 57.3 µM), without a hit: top-dose activity, negative = inhibition, hits mostly inhibitors. P46063;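 note: plate controls were vehicle for no effect and no enzyme for full effect; nearly all actives have a fitted effect of over 30% in size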
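50 nM RECQ1T1 preincubated 15 min with compound in Tris pH 8.0 buffer with MgCl2, DTT, Tween-20 and 2.5 ug/ml poly(dI-dC); started with 200 nM TAMRA/BHQ-2 forked duplex and 2 mM ATP. Unwinding read as fluorescence (525/598 nm), two reads 2 h apart.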
GLS inh = inhibitors of human glutaminase (GLS); O94925; GLS enzymatic activity, qHTS titration; Potency, µM (highest dose often 45.5 µM), for inactives: top-dose activity change, negative = inhibition, most hits filed as inhibitors; 410,000 compounds, 0.21% hits; AID 624170
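hKGA in 45 mM KH2PO4 (pH 8.2), 0.02% Tween-20 with compound, then 1mM L-Glutamine (stock as added) plus glutamate oxidase/HRP/Amplex red coupling mix. Fluorescence read initially and after 30 min at RT; signal change reflects glutamate formation.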
APE1 inh-1 = APE1 (human) endonuclease inhibition. P27695. 350,000 compounds, 0.35% hits. Potency, µM (highest dose often 65.8 µM), for the others: at the highest dose activity change, negative = inhibition, usual class: inhibitors. recombinant APE1, TAMRA/BHQ-2 abasic DNA cleavage fluorescence. AID 2517;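 note: plate controls were vehicle for no effect and reference inhibitor for full effect; nearly all actives have a fitted effect of over 55% in size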
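Readout is kinetic fluorescence (ex 525, em 598 nm) from cleavage of 50 nM TAMRA/BHQ-2 THF abasic duplex by 0.75 nM APE1, compound added 15 min beforehand at RT.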
Tb PGK inh = T. brucei PGK inhibition. PGK/GAPDH coupled, Kinase-Glo luminescence, 60 min. Potency, µM (titrated, usually from 57.5 µM), for the others: top-dose activity change, negative = inhibition, usual class: inhibitors. 380,000 compounds, 0.043% hits. AID 602233; note: nearly all actives have a fitted effect of over 60% in size
Target sequence (P07378 whole entry, looked up): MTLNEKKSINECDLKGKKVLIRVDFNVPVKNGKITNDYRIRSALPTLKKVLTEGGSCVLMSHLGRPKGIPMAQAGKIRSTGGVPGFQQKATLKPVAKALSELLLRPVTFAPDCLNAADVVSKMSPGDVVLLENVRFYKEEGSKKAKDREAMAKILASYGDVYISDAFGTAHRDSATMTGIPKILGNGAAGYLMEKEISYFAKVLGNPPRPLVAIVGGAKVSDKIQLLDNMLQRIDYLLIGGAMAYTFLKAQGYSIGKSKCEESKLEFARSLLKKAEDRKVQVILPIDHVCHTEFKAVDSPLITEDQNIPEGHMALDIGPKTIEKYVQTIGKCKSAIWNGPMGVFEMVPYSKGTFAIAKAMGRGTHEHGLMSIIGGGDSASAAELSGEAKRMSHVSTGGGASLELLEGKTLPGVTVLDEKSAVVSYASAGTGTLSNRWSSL
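Luminescent ATP detection (Kinase-Glo Plus) follows a 60-minute room-temperature incubation, with wells lacking PGK as controls. Buffer: 100 mM TEA (pH 7.6), 5 mM MgCl2, 0.01% Tween-20. Coupling enzyme GAPDH (100 nM final) supplies unstable 1,3-BPG in-well.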
DNA dye displace = counter-screen for APE1 inhibitors: DNA dye displacement; shares compounds with APE1 inh-1; 480 compounds, 7% hits; Potency, µM (top dose mostly 28.5 µM), for inactives: top-dose activity change, negative = inhibition, most hits filed as inhibitors; AID 2564; DNA fluorescent dye displacement counterscreen, fluorescence;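 note: loss of thiazole orange fluorescence as the dye is displaced from duplex DNA; 0% = ThO with dsDNA and no compound and -100% = ThO without dsDNA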
EndoIV counter = Endo IV (E. coli) inhibition counter-screen; shares compounds with APE1 inh-1; E. coli Endo IV, fluorogenic AP-site DNA cleavage; Potency, µM (doses to about 27.1 µM), inactives show at the highest dose activity change, negative = inhibition, hits mostly inhibitors; 560 compounds, 4% hits;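 note: plate controls were uninhibited enzyme wells for no effect and no enzyme buffer wells for full effect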
APE1 inh-2 = confirmation of inhibitors of human APE1 endonuclease. purified APE1, fluorogenic abasic-site DNA cleavage. shares compounds with APE1 inh-1. 750 compounds, 44% hits. AID 2572. Potency, µM (titrated, usually from 57.1 µM), for the others: at the highest dose activity change, negative = inhibition, most hits filed as inhibitors; note: nearly all actives have a fitted effect of over 30% in size
APE1 FP inh = APE1 (human) DNA binding inhibition, fluorescence polarization; shares compounds with APE1 inh-1; APE1 binding to TAMRA-labelled double-stranded DNA, fluorescence polarization displacement; Potency, µM (highest dose often 28.5 µM), inactives show top-dose activity, negative = inhibition, hits mostly inhibitors; 480 compounds, 7% hits; AID 2573
* = called active by the depositor; i = inactive; ? = inconclusive; . = no result given; ! = not confirmed by another sample; [ ] = another dose, or the depositor's remark. Shown are actives, neighbours in structure and some others; about 0.85% of the full set was active somewhere. Calls come from the whole dose curve; as a rule, active = well fitted curve in the direction sought with a large enough effect; inconclusive = small, poorly fitted or top-dose-only effect, or another doubt; inactive = no such curve, though single readings can be large; an effect the other way counts as inactive or inconclusive. Unless noted, % is set by controls: 0 for no effect and ±100 for the full control effect; potency is the fitted concentration of half-maximal effect.

SMILES	BLM inh	TDP1 inh	RECQ1 helicase	GLS inh	APE1 inh-1	Tb PGK inh	DNA dye displace	EndoIV counter	APE1 inh-2	APE1 FP inh
O=C1/C(=C/C=C/c2ccco2)SC(=S)N1NS(=O)(=O)c1ccccc1	?	.	3.55µM*	15.8µM*	2.51µM*	?	-3.1%	115.6%	3.55µM*	?
NC[C@@H](O)c1ccc(O)c(O)c1	12.6µM*!	?	14.1µM*!	.	1µM*	.	.	-5.4%[57.1 µM]	3.98µM*	.
O=C1O[C@H]2[C@@H](OC(O)[C@@H]2O)[C@H]1O (some centres not stated)	.	.	.	7.8%	.	.	.	.	.	.
CC1CCN(C(=O)CSc2nnc(-c3ccc(S(=O)(=O)N4CCOCC4)cc3)n2C)CC1	3.5%	0.0%	-0.2%	16.8%	7.4%	.	.	.	.	.
CCn1cc(-c2ccnc3cc(C(=O)O)nn23)c(C)n1	-1.1%	-2.6%	-5.7%	-0.4%	-4.9%	0.5%	.	.	.	.
O=C(N/N=C/c1c[nH]c2ccc(Br)cc12)c1ccncc1	?	89.1µM*	-5.5%	1.8%	-3.7%	-6.4%	.	.	-12.0%	.
CC(C)CCOc1ccc(N)cc1	-7.0%	20.7%	-10.8%	.	-5.8%	.	.	.	.	.
COc1ccc(Cl)c(Cn2cnc3c(cnn3C(C)(C)C)c2=O)c1F	.	.	.	.	-3.7%	.	.	.	.	.
Cc1ccccc1Nc1nc(C#N)nc(NC2CCCC2)n1	.	-3.6%	.	.	.	.	.	.	.	.
O=C(COC(=O)CCNS(=O)(=O)c1cccc(C(F)(F)F)c1)NC(=O)NC1CCCCC1	-6.4%	3.9%	-11.1%	-1.9%	?	-15.4%	-9.7%	-0.1%	?	3.1%
Clc1ccc(-c2csc(N/N=C/c3cccnc3)n2)c(Cl)c1	-13.1%	79.4µM*	-13.8%	0.0%	16.6%	-1.0%	.	.	-22.5%	.
O=C(COC(=O)CNC(=O)c1cccc([N+](=O)[O-])c1)Nc1cccc(S(=O)(=O)N2CCCCC2)c1	0.8%	2.7%	-1.1%	-3.6%	-5.6%	i	.	.	.	.
CC(=O)C1=C(O)C(=O)N(Cc2ccccc2)C1c1ccco1 (configuration not stated)	-5.8%	0.794µM*	-14.5%	-8.3%	1µM*	-21.3%	-5.4%	5.3%	?	0.2%
COc1ccc(C#Cc2c[nH]c(=O)c3cncnc23)cc1OC	.	2.2%	.	.	.	.	.	.	.	.
N#Cc1nc(Nc2ccc(-c3ccccc3)cc2)nc(NC2CCCC2)n1	.	0.5%	.	.	.	.	.	.	.	.
CC(C)(C)n1ncc2c(=O)n(Cc3cc(F)ccc3Cl)cnc21	.	.	.	.	11.9%	.	.	.	.	.
O=c1c2cc(O)c(O)cc2oc2cc(O)c(C3OC(CO)C(O)C(O)C3O)c(O)c12 (configuration not stated)	4.0%	12.9%	-26.0%	?	2.38µM*	-3.4%	38.4%[57.1 µM]	70.2%[57.1 µM]	7.08µM*	5.6%[57.1 µM]
COc1ccc(NC(=O)C(NS(=O)(=O)c2cccc3nsnc23)C(C)C)cc1 (configuration not stated)	-1.7%	8.1%	.	2.9%	.	-4.1%	.	.	.	.
CCOC(=O)NC1(Nc2ccc(Cl)cn2)Oc2ccccc2O1	-7.0%	.	22.4µM*	.	2.51µM*	.	.	.	-22.1%	.
COc1ccc(OC)c(-c2csc(N(Cc3ccco3)C(=O)c3ccco3)n2)c1	-16.1%	4.9%	-6.7%	0.0%	?	-4.1%	-11.0%	?	?	-2.6%
CC(C(=O)O)N1C(=O)/C(=C/C=C/c2ccco2)SC1=S (configuration not stated)	?	?	6.31µM*	3.98µM*	2.82µM*	7.94µM*	6.8%	97.2%	0.891µM*	12.6µM*
Cc1ccnc(NS(=O)(=O)c2ccc(NC(=O)C3C4C=CC(C4)C3C(=O)O)cc2)n1 (configuration not stated)	-6.5%	50.1µM*	-4.9%	-3.7%	?	-27.2%	.	.	-1.6%	.
Cc1ccc(NC(=O)CSc2nc(-c3ccc(C(C)(C)C)cc3)nc3cc(=O)[nH]n23)cc1C	3.4%	2.6%	.	7.2%	.	-6.8%	.	.	.	.
O=c1c(-c2c(O)cc(O)c3c(=O)cc(-c4ccc(O)cc4)oc23)c(-c2ccc(O)cc2)oc2cc(O)cc(O)c12	12.6µM*	.	12.6µM*	-20.6%	0.794µM*	?	14.1µM*	?	2µM*	0.0%
